# Measurements published in publication PMC11062922 (Nature Chemical Biology, 2023).
# Read-outs that look alike come from different tables or passages of the source.
# How the values were obtained:
# SYK = settings: read-out: apparent Kd, n = 1
# TNK2 = settings: read-out: apparent Kd, n = 1
# [1] = compound concentrations:100 nM and 1000 nM (sheet 'Lestaurtinib' of Supplementary Table 1),run:Lestaurtinib_02748_R1,Plate:MR024
# [2] = compound concentrations:100 nM and 1000 nM (sheet 'Lestaurtinib' of Supplementary Table 1),run:Lestaurtinib_02752_R1,Plate:MR025
# [3] = compound concentrations:100 nM and 1000 nM (sheet 'Lestaurtinib' of Supplementary Table 1),run:Lestaurtinib_02752_R2,Plate:MR025
# [4] = compound concentrations:100 nM and 1000 nM (sheet 'Lestaurtinib' of Supplementary Table 1),run:Lestaurtinib_02765_R2,Plate:MR026
# [5] = compound concentrations:100 nM and 1000 nM (sheet 'Lestaurtinib' of Supplementary Table 1),run:Lestaurtinib_02765_R3,Plate:MR026
# [6] = compound concentrations:100 nM and 1000 nM (sheet 'Lestaurtinib' of Supplementary Table 1),run:Lestaurtinib_02766_R1,Plate:MR027
# [7] = compound concentrations:100 nM and 1000 nM (sheet 'Lestaurtinib' of Supplementary Table 1),run:Lestaurtinib_02766_R3,Plate:MR027
# [8] = compound concentrations:100 nM and 1000 nM (sheet 'Lestaurtinib' of Supplementary Table 1),run:Lestaurtinib_02768_R1,Plate:MR028
# [9] = compound concentrations:100 nM and 1000 nM (sheet 'Lestaurtinib' of Supplementary Table 1),run:Lestaurtinib_02768_R2,Plate:MR028
# [10] = compound concentrations:100 nM and 1000 nM (sheet 'Lestaurtinib' of Supplementary Table 1),run:Lestaurtinib_02795_R1,Plate:MR022
# [11] = compound concentrations:100 nM and 1000 nM (sheet 'Lestaurtinib' of Supplementary Table 1),run:Lestaurtinib_02795_R3,Plate:MR022
# [12] = compound concentrations:100 nM and 1000 nM (sheet 'Lestaurtinib' of Supplementary Table 1),run:Lestaurtinib_02802_R1,Plate:MR029
# [13] = compound concentrations:100 nM and 1000 nM (sheet 'Lestaurtinib' of Supplementary Table 1),run:Lestaurtinib_02802_R3,Plate:MR029
# [14] = compound concentrations:100 nM and 1000 nM (sheet 'Lestaurtinib' of Supplementary Table 1),run:Lestaurtinib_02896_R1,Plate:MR030
# [15] = compound concentrations:100 nM and 1000 nM (sheet 'Lestaurtinib' of Supplementary Table 1),run:Lestaurtinib_02896_R3,Plate:MR030
# [16] = compound concentrations:100 nM and 1000 nM (sheet 'Lestaurtinib' of Supplementary Table 1),run:Lestaurtinib_03172_R3,Plate:MR031
# [17] = compound concentrations:100 nM and 1000 nM (sheet 'Lestaurtinib' of Supplementary Table 1),run:Lestaurtinib_03252_R1,Plate:MR032
# [18] = compound concentrations:100 nM and 1000 nM (sheet 'Lestaurtinib' of Supplementary Table 1),run:Lestaurtinib_03260_R3,Plate:MR033
substance,measurement,setting,value
Lestaurtinib,potency estimated from few doses,SYK; [1],393 nM
same,potency estimated from few doses,"SYK; compound concentrations:100 nM and 1000 nM (sheet 'Lestaurtinib' of Supplementary Table 1),run:Lestaurtinib_02748_R2,Plate:MR024",196 nM
same,potency estimated from few doses,SYK; [2],510 nM
same,potency estimated from few doses,SYK; [3],136 nM
same,potency estimated from few doses,SYK; [4],169 nM
same,potency estimated from few doses,SYK; [5],182 nM
same,potency estimated from few doses,SYK; [6],211 nM
same,potency estimated from few doses,SYK; [7],441 nM
same,potency estimated from few doses,SYK; [8],484 nM
same,potency estimated from few doses,SYK; [9],424 nM
same,potency estimated from few doses,SYK; [10],460 nM
same,potency estimated from few doses,"SYK; compound concentrations:100 nM and 1000 nM (sheet 'Lestaurtinib' of Supplementary Table 1),run:Lestaurtinib_02795_R2,Plate:MR022",141 nM
same,potency estimated from few doses,SYK; [11],259 nM
same,potency estimated from few doses,SYK; [12],239 nM
same,potency estimated from few doses,SYK; [13],451 nM
same,potency estimated from few doses,SYK; [14],253 nM
same,potency estimated from few doses,SYK; [15],217 nM
same,potency estimated from few doses,"SYK; compound concentrations:100 nM and 1000 nM (sheet 'Lestaurtinib' of Supplementary Table 1),run:Lestaurtinib_03172_R2,Plate:MR031",595 nM
same,potency estimated from few doses,SYK; [16],400 nM
same,potency estimated from few doses,SYK; [17],149 nM
same,potency estimated from few doses,"SYK; compound concentrations:100 nM and 1000 nM (sheet 'Lestaurtinib' of Supplementary Table 1),run:Lestaurtinib_03252_R2,Plate:MR032",222 nM
same,potency estimated from few doses,"SYK; compound concentrations:100 nM and 1000 nM (sheet 'Lestaurtinib' of Supplementary Table 1),run:Lestaurtinib_03260_R2,Plate:MR033",224 nM
same,potency estimated from few doses,SYK; [18],130 nM
same,potency estimated from few doses,"TNK2; compound concentrations:100 nM and 1000 nM (sheet 'Lestaurtinib' of Supplementary Table 1),run:Lestaurtinib_02339_R3,Plate:MR001",44 nM
same,potency estimated from few doses,"TNK2; compound concentrations:100 nM and 1000 nM (sheet 'Lestaurtinib' of Supplementary Table 1),run:Lestaurtinib_02364_R1,Plate:MR002",69.8 nM
same,potency estimated from few doses,"TNK2; compound concentrations:100 nM and 1000 nM (sheet 'Lestaurtinib' of Supplementary Table 1),run:Lestaurtinib_02364_R2,Plate:MR002",56.4 nM
same,potency estimated from few doses,"TNK2; compound concentrations:100 nM and 1000 nM (sheet 'Lestaurtinib' of Supplementary Table 1),run:Lestaurtinib_02364_R3,Plate:MR002",61.3 nM
same,potency estimated from few doses,"TNK2; compound concentrations:100 nM and 1000 nM (sheet 'Lestaurtinib' of Supplementary Table 1),run:Lestaurtinib_02367_R1,Plate:MR003",66.6 nM
same,potency estimated from few doses,"TNK2; compound concentrations:100 nM and 1000 nM (sheet 'Lestaurtinib' of Supplementary Table 1),run:Lestaurtinib_02367_R2,Plate:MR003",52.8 nM
same,potency estimated from few doses,"TNK2; compound concentrations:100 nM and 1000 nM (sheet 'Lestaurtinib' of Supplementary Table 1),run:Lestaurtinib_02381_R1,Plate:MR004",50 nM
same,potency estimated from few doses,"TNK2; compound concentrations:100 nM and 1000 nM (sheet 'Lestaurtinib' of Supplementary Table 1),run:Lestaurtinib_02381_R2,Plate:MR004",65.5 nM
same,potency estimated from few doses,"TNK2; compound concentrations:100 nM and 1000 nM (sheet 'Lestaurtinib' of Supplementary Table 1),run:Lestaurtinib_02407_R3,Plate:MR005",54.4 nM
same,potency estimated from few doses,"TNK2; compound concentrations:100 nM and 1000 nM (sheet 'Lestaurtinib' of Supplementary Table 1),run:Lestaurtinib_02422_R1,Plate:MR006",44.1 nM
same,potency estimated from few doses,"TNK2; compound concentrations:100 nM and 1000 nM (sheet 'Lestaurtinib' of Supplementary Table 1),run:Lestaurtinib_02422_R3,Plate:MR006",48 nM
same,potency estimated from few doses,"TNK2; compound concentrations:100 nM and 1000 nM (sheet 'Lestaurtinib' of Supplementary Table 1),run:Lestaurtinib_02437_R3,Plate:MR007",14.1 nM
same,potency estimated from few doses,"TNK2; compound concentrations:100 nM and 1000 nM (sheet 'Lestaurtinib' of Supplementary Table 1),run:Lestaurtinib_02438_R2,Plate:MR008",43.2 nM
same,potency estimated from few doses,"TNK2; compound concentrations:100 nM and 1000 nM (sheet 'Lestaurtinib' of Supplementary Table 1),run:Lestaurtinib_02443_R2,Plate:MR009",44.4 nM
same,potency estimated from few doses,"TNK2; compound concentrations:100 nM and 1000 nM (sheet 'Lestaurtinib' of Supplementary Table 1),run:Lestaurtinib_02443_R3,Plate:MR009",62 nM
same,potency estimated from few doses,"TNK2; compound concentrations:100 nM and 1000 nM (sheet 'Lestaurtinib' of Supplementary Table 1),run:Lestaurtinib_02473_R1,Plate:MR010",52.5 nM
same,potency estimated from few doses,"TNK2; compound concentrations:100 nM and 1000 nM (sheet 'Lestaurtinib' of Supplementary Table 1),run:Lestaurtinib_02473_R3,Plate:MR010",23.2 nM
same,potency estimated from few doses,"TNK2; compound concentrations:100 nM and 1000 nM (sheet 'Lestaurtinib' of Supplementary Table 1),run:Lestaurtinib_02482_R1,Plate:MR011",54.7 nM
same,potency estimated from few doses,"TNK2; compound concentrations:100 nM and 1000 nM (sheet 'Lestaurtinib' of Supplementary Table 1),run:Lestaurtinib_02482_R2,Plate:MR011",59.1 nM
same,potency estimated from few doses,"TNK2; compound concentrations:100 nM and 1000 nM (sheet 'Lestaurtinib' of Supplementary Table 1),run:Lestaurtinib_02482_R3,Plate:MR011",60.1 nM
same,potency estimated from few doses,"TNK2; compound concentrations:100 nM and 1000 nM (sheet 'Lestaurtinib' of Supplementary Table 1),run:Lestaurtinib_02487_R1,Plate:MR012",51.2 nM
same,potency estimated from few doses,"TNK2; compound concentrations:100 nM and 1000 nM (sheet 'Lestaurtinib' of Supplementary Table 1),run:Lestaurtinib_02487_R3,Plate:MR012",44.6 nM
same,potency estimated from few doses,"TNK2; compound concentrations:100 nM and 1000 nM (sheet 'Lestaurtinib' of Supplementary Table 1),run:Lestaurtinib_02496_R2,Plate:MR013",48.4 nM
same,potency estimated from few doses,"TNK2; compound concentrations:100 nM and 1000 nM (sheet 'Lestaurtinib' of Supplementary Table 1),run:Lestaurtinib_02496_R3,Plate:MR013",38.5 nM
same,potency estimated from few doses,"TNK2; compound concentrations:100 nM and 1000 nM (sheet 'Lestaurtinib' of Supplementary Table 1),run:Lestaurtinib_02566_R1,Plate:MR014",51.6 nM
same,potency estimated from few doses,"TNK2; compound concentrations:100 nM and 1000 nM (sheet 'Lestaurtinib' of Supplementary Table 1),run:Lestaurtinib_02566_R2,Plate:MR014",58.8 nM
same,potency estimated from few doses,"TNK2; compound concentrations:100 nM and 1000 nM (sheet 'Lestaurtinib' of Supplementary Table 1),run:Lestaurtinib_02572_R1,Plate:MR015",37.5 nM
same,potency estimated from few doses,"TNK2; compound concentrations:100 nM and 1000 nM (sheet 'Lestaurtinib' of Supplementary Table 1),run:Lestaurtinib_02572_R2,Plate:MR015",46.2 nM
same,potency estimated from few doses,"TNK2; compound concentrations:100 nM and 1000 nM (sheet 'Lestaurtinib' of Supplementary Table 1),run:Lestaurtinib_02572_R3,Plate:MR015",49.3 nM
same,potency estimated from few doses,"TNK2; compound concentrations:100 nM and 1000 nM (sheet 'Lestaurtinib' of Supplementary Table 1),run:Lestaurtinib_02577_R1,Plate:MR016",55.6 nM
same,potency estimated from few doses,"TNK2; compound concentrations:100 nM and 1000 nM (sheet 'Lestaurtinib' of Supplementary Table 1),run:Lestaurtinib_02577_R2,Plate:MR016",56.4 nM
same,potency estimated from few doses,"TNK2; compound concentrations:100 nM and 1000 nM (sheet 'Lestaurtinib' of Supplementary Table 1),run:Lestaurtinib_02577_R3,Plate:MR016",62.6 nM
same,potency estimated from few doses,"TNK2; compound concentrations:100 nM and 1000 nM (sheet 'Lestaurtinib' of Supplementary Table 1),run:Lestaurtinib_02584_R1,Plate:MR017",56.4 nM
same,potency estimated from few doses,"TNK2; compound concentrations:100 nM and 1000 nM (sheet 'Lestaurtinib' of Supplementary Table 1),run:Lestaurtinib_02584_R2,Plate:MR017",64.8 nM
same,potency estimated from few doses,"TNK2; compound concentrations:100 nM and 1000 nM (sheet 'Lestaurtinib' of Supplementary Table 1),run:Lestaurtinib_02601_R1,Plate:MR018",77.3 nM
same,potency estimated from few doses,"TNK2; compound concentrations:100 nM and 1000 nM (sheet 'Lestaurtinib' of Supplementary Table 1),run:Lestaurtinib_02606_R1,Plate:MR019",55.6 nM
same,potency estimated from few doses,"TNK2; compound concentrations:100 nM and 1000 nM (sheet 'Lestaurtinib' of Supplementary Table 1),run:Lestaurtinib_02606_R3,Plate:MR019",54.4 nM
same,potency estimated from few doses,"TNK2; compound concentrations:100 nM and 1000 nM (sheet 'Lestaurtinib' of Supplementary Table 1),run:Lestaurtinib_02624_R2,Plate:MR020",52.3 nM
same,potency estimated from few doses,"TNK2; compound concentrations:100 nM and 1000 nM (sheet 'Lestaurtinib' of Supplementary Table 1),run:Lestaurtinib_02724_R2,Plate:MR021",56.1 nM
same,potency estimated from few doses,"TNK2; compound concentrations:100 nM and 1000 nM (sheet 'Lestaurtinib' of Supplementary Table 1),run:Lestaurtinib_02741_R2,Plate:MR023",224 nM
same,potency estimated from few doses,TNK2; [1],38.5 nM
same,potency estimated from few doses,"TNK2; compound concentrations:100 nM and 1000 nM (sheet 'Lestaurtinib' of Supplementary Table 1),run:Lestaurtinib_02748_R3,Plate:MR024",52.3 nM
same,potency estimated from few doses,TNK2; [2],57.7 nM
same,potency estimated from few doses,TNK2; [3],46.1 nM
same,potency estimated from few doses,TNK2; [4],115 nM
same,potency estimated from few doses,TNK2; [5],75.6 nM
same,potency estimated from few doses,TNK2; [6],51.8 nM
same,potency estimated from few doses,"TNK2; compound concentrations:100 nM and 1000 nM (sheet 'Lestaurtinib' of Supplementary Table 1),run:Lestaurtinib_02766_R2,Plate:MR027",15.7 nM
same,potency estimated from few doses,TNK2; [7],41.6 nM
same,potency estimated from few doses,TNK2; [8],60 nM
same,potency estimated from few doses,TNK2; [9],56.1 nM
same,potency estimated from few doses,TNK2; [10],49.4 nM
same,potency estimated from few doses,TNK2; [11],160 nM
same,potency estimated from few doses,TNK2; [12],71.2 nM
same,potency estimated from few doses,TNK2; [13],9.76 nM
same,potency estimated from few doses,TNK2; [14],61.8 nM
same,potency estimated from few doses,TNK2; [15],53.9 nM
same,potency estimated from few doses,"TNK2; compound concentrations:100 nM and 1000 nM (sheet 'Lestaurtinib' of Supplementary Table 1),run:Lestaurtinib_03172_R1,Plate:MR031",45.6 nM
same,potency estimated from few doses,TNK2; [16],48.7 nM
same,potency estimated from few doses,TNK2; [17],75.4 nM
same,potency estimated from few doses,"TNK2; compound concentrations:100 nM and 1000 nM (sheet 'Lestaurtinib' of Supplementary Table 1),run:Lestaurtinib_03260_R1,Plate:MR033",115 nM
same,potency estimated from few doses,TNK2; [18],59.2 nM
